# According to PubChem BioAssay AID2314 (National Center for Advancing Translational Sciences (NCATS), 2010):
# Where “and” joins values, the source holds several entries; their conditions need not be identical. Identical values can stand only once. The campaign covered roughly 300,000 compounds. About 37,000 (12%) were called active. This excerpt belongs to a sample that is enriched for actives. Unmarked numbers belong to inactive results. No stated cut-off is given here; in the data, active means max response mostly above about 13% (no sharp cut-off); inactive means mostly below about 14%.
# Test: Cycloheximide Counterscreen for Small Molecule Inhibitors of Shiga Toxin; further: read at 38.3 µM for the half of the compounds with a filed dose; 0% is about no effect
# Conditions: cell reporter, cycloheximide protein synthesis inhibition counterscreen; stronger effect = higher value
row,SMILES,max response
1,CN(C)S(=O)(=O)Oc1ccccc1C(=O)Nc1ccccc1Cl,-4.26%
2,COc1ccc(C(=O)N/N=c2\oc3ccccc3cc2C(N)=O)cc1,45%
3,Cc1cc(C=O)c(C)n1-c1ccc(NC2CCCCC2)c([N+](=O)[O-])c1,6.55%
4,COc1ccc2oc(-c3cccc(NC(=O)CSc4ccc(Cl)cc4)c3)nc2c1,14.3% (active)
5,O=c1c2cc(Br)ccc2nc(-c2cccc(Cl)c2)n1O,-6.07%
6,CCC(=O)N1c2ccc(S(=O)(=O)CCC(=O)N3CCN(c4ccccc4)CC3)cc2CC1C (centres undefined),-1.91%
7,Cc1ccc(NS(=O)(=O)c2c(C)[nH]c(=O)[nH]c2=O)cc1C,-1.76%
8,O=C(Nc1ccc2c(c1)C(=O)OC2)Nc1cccc2ccccc12,8.24%
9,Cc1cc(=O)oc2c1ccc1ccccc12,0.801%
10,CC(C)(C)OC(=O)N/N=C/c1ccc(C(=O)O)cc1,29.1% (active)
11,Cc1ccc(NC(=O)N2CCSc3ccccc32)cc1,21.8% (active)
12,COc1ccc(-c2ccc(OC)c(C3C4C=CCC(C)C4C(=O)N3Cc3ccccc3)c2)cc1C (centres undefined),28.8%
13,CC1CCCCN1CCCNc1ccc(C(CC(N)=O)NC(=O)c2ccccc2)cc1[N+](=O)[O-] (centres undefined),-1.02%
14,Cc1cnc(NC(=O)Cn2cnc3c2c(=O)n(C)c(=O)n3C)s1,-4.16%
15,c1ccc(NCc2cccc3ccccc23)nc1,9.29%
16,Cc1c(Cl)cccc1NC(=O)NCCCN1CCCC1=O,-0.801%
17,O=C(Nc1cccnc1)c1ccc2c(c1)OCO2,19.3% (active)
18,CCC(Cc1ccccc1)NC(=O)C1CCCCC1 (centres undefined),5.22%
19,COc1cccc(OC)c1C(=O)Nc1ccc2c(c1)n(C)c(=O)n2C,-0.414%
20,COc1cc(SC)ccc1C(=O)Nc1cc(C)ccn1,40.1% (active)

row,SMILES,max response
1,Cc1ccc(C)c(-n2c(SCC(=O)O)nc3sc4c(c3c2=O)CCCC4)c1,-4.29%
2,CCOC(=O)C1=C(CCc2ccccc2)NC(=O)NC1c1ccc2ccccc2c1 (centres undefined),-1.16%
3,O=C(N/N=C\C1CC=CCC1)c1ccc(Br)o1 (centres undefined),29.4% (active)
4,O=C(NC1CCCC1)C(c1ccc(Cl)cc1)N(C(=O)c1csnn1)C1CC1 (centres undefined),-3.62%
5,CC1(C)Cc2c(cnn2-c2cccc(F)c2)C(NC(=O)c2cc[n+]([O-])cc2)C1 (centres undefined),-3.06%
6,Cc1cc(C)c(S(=O)(=O)c2ccc(F)cc2C)c(=O)[nH]1,0.432%
7,CCOC(=O)NC(=O)/C(C#N)=C\c1ccccc1,-1.84%
8,COc1ccccc1Nc1nc(N)nc(CN(C)C2CCCCC2)n1,-1.19%
9,CCOc1cccc(C(=O)Nc2cnn(Cc3ccccc3)c2)c1,8.38%
10,Cc1nn(CC(=O)NCC2CCCO2)c(=O)c2cc3ccccc3n12 (centres undefined),3.06%
11,CC1CCC(NS(=O)(=O)c2ccc3c(c2)CC(=O)N3)CC1 (centres undefined),8.83%
12,O=C(COc1ccc(S(=O)(=O)N2CCOCC2)cc1Cl)N1CCOCC1,-5.7%
13,c1cc(-c2nn[nH]n2)ccc1CN1CCCCC1,-1.37%
14,O=C(NC(=O)c1ccccc1)Nc1ccccc1O,38.7% (active)
15,O=C(Nc1sc2c(c1-c1nc3ccccc3[nH]1)CCCC2)C1CC1,16.7%
16,CCc1cccc(CC)c1NC(=S)Nc1ccc2cn[nH]c2c1,-0.951%
17,Cn1c2ccc(F)cc2c2nnc(NN)nc21,0.49%
18,O=C1CN(Cc2ccccc2)S(=O)(=O)c2ccccc21,-0.808%
19,CN(C)S(=O)(=O)N1CCC(Oc2cccc(C(=O)NCCCC3CCCC3)c2)CC1,52.4% (active)
20,Cc1ccc(CC(=O)Nc2ccc(OC(F)F)c(Cl)c2)cc1C,-1.56%

row,SMILES,max response
1,COc1cccc(NC(=S)NCc2ccccn2)c1,72.3% (active)
2,CCOc1ccccc1/C=N/NC(=O)CNC(=O)COc1ccccc1,8.7%
3,CCC(C)C(NC(=O)C1CCC(=O)N1C(=O)OCc1ccccc1)C(=O)NC(C(=O)N1CCCC1C(N)=O)C(C)CC (centres undefined),-2.75%
4,O=C(O)CC1=C(Nc2ccccc2)C(=O)N(c2ccccc2)C1c1ccc(Cl)cc1 (centres undefined),38.1% (active)
5,Cc1c(C)c2c(OCC(=O)NCCCO)cc3c(c2oc1=O)CCC(C)(C)O3,0.89%
6,CCCc1ccc(OCC(O)CN2CCN(CCO)CC2)cc1 (centres undefined),-1.67%
7,O=C(NCc1ccco1)/C(=C/c1ccco1)NC(=O)c1ccccc1,-7.97%
8,FC(F)Oc1ccc(NC(=S)NCc2ccco2)cc1Cl,11.2%
9,Cc1ccc2nc(Nc3ccccc3O)nc(-c3ccccc3)c2c1,0.615%
10,O=S(=O)(/C=C/c1ccccc1)NCCc1ccccn1,10.5%
11,CCOc1ccc(NC(=O)CCC(=O)NNC(=O)NC2CCCCC2)cc1,-3.92%
12,COc1nnc(-c2ccc(C)c(S(=O)(=O)N(C)C)c2)c2ccccc12,0.699%
13,Cn1c(=O)c2c(nc(Br)n2CCSc2nc3ccccc3o2)n(C)c1=O,-1.28%
14,COc1ccc(SCCN2CCN(CC(C)C)CCC2=O)cc1,4.3% and 7.92%
15,CCOC(=O)c1sc(=NC(=O)c2ccc(Br)cc2)n(C)c1C,7.25%
16,CC(C)=C1SC(N2CCN(c3ccc(C)c(Cl)c3)CC2)=NC1=O,-1.62%
17,CCC(=O)NC(=Nc1nc2ccccc2s1)NC(=O)CC,28.7% (active)
18,O=S(=O)(Nc1ccc(Oc2ncccn2)c(Cl)c1)c1ccc(F)cc1,5.26%
19,CC(C)(C)c1ccc(C(CC(=O)O)NS(=O)(=O)Cc2ccccc2)cc1 (centres undefined),-5.97%
